From PubChem BioAssay (Tox21) come the findings set out here.

Test [1] is described as follows: qHTS assay to identify small molecule antagonists of the thyroid receptor (TR) signaling pathway - cell viability counter screen (AID 743064). Note: nearly all actives have a fitted effect of over 50% in size. Note: potency is the fitted concentration of half-maximal effect. The procedure, abridged:
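GH3.TRE-Luc cells, 4 h pre-plating; cpd + T3 1 nM final; 37 °C 23.5 h; CellTiter-Fluor 30 min; fluorescence read.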
On the technique in general: qHTS replaces the single test concentration by a dilution series.

Test [2] concerns the target Estrogen receptor (Homo sapiens) (UniProt P03372). Briefly: qHTS assay to identify small molecule antagonists of the estrogen receptor alpha (ER-alpha) signaling pathway (AID 743069; active = well fitted curve in the direction sought with a large enough effect in the signal ratio in the repeat runs, not every such curve was filed as active; inconclusive = weak or mixed curves, or effect the other way; inactive = no such curve, though single readings can be large or run the other way; the % refers to the signal ratio; note: potency is the fitted concentration of half-maximal effect). The procedure, abridged: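 In this cell-based reporter format, GripTite HEK293 cells harbouring ER-alpha-UAS-bla were grown overnight with 2% charcoal-stripped FBS, dosed with DMSO-dissolved compounds, then challenged with 17beta-estradiol. After 18 hr at 37C, beta-lactamase activity was detected by FRET fluorescence.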

A short description of test [3]: qHTS assay to identify small molecule antagonists of the estrogen receptor alpha (ER-alpha) signaling pathway - cell viability counter screen (AID 743074; calls by dose curve; note: nearly all actives have a fitted effect of over 45% in size; note: potency is the fitted concentration of half-maximal effect).
In test [4] the target is Estrogen receptor (Homo sapiens) (UniProt P03372). Briefly: qHTS assay to identify small molecule agonists of the estrogen receptor alpha (ER-alpha) signaling pathway (AID 743075; calls by dose curve; note: potency is the fitted concentration of half-maximal effect).
A short description of test [5]: qHTS assay to identify small molecule antagonists of the estrogen receptor alpha (ER-alpha) signaling pathway using the BG1 cell line - cell viability counter screen (AID 743081).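 Note: compound given together with 17beta-estradiol as the ER stimulus; nearly all actives have a fitted effect of over 45% in size.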 Note: potency is the fitted concentration of half-maximal effect.
Another test has as its target Aromatase (Homo sapiens) (UniProt P11511). Briefly: qHTS assay to identify aromatase inhibitors (AID 743083). Note: nearly all actives have a fitted effect of over 55% in size.
Test [6] deals with thyroid hormone receptor (rat, GH3 cells). Briefly: qHTS assay to identify small molecule agonists of the thyroid receptor (TR) signaling pathway (AID 743066; calls by dose curve).
Test [7] addresses Estrogen receptor (Homo sapiens) (UniProt P03372). Briefly: qHTS assay to identify small molecule agonists of the estrogen receptor alpha (ER-alpha) signaling pathway using the BG1 cell line (AID 743079). Note: nearly all actives have a fitted effect of over 20% in size. Note: potency is the fitted concentration of half-maximal effect. Particulars: BG1Luc4E2 cells, ERE-luciferase agonist, 22 h; activation: at 70.3 µM (top of the series).
Test [8] in a line: qHTS assay to identify small molecule antagonists of the estrogen receptor alpha (ER-alpha) signaling pathway using the BG1 cell line (AID 743080; calls by dose curve;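 note: BG1 cells stimulated with 17beta-estradiol alongside compound; nearly all actives have a fitted effect of over 25% in size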). The procedure, abridged: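 BG1-Luc-4E2 cells (endogenous full-length ER-alpha, stable 4×ERE-luciferase) were starved 5 days in phenol-red-free medium with 10% charcoal-stripped FBS, plated 24 h, then given compound plus 17beta-estradiol for 21.5 h at 37 C; ONE-Glo luminescence read after 30 min.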

Values joined by “and” are separate entries in the source; they are usually repeats but may differ in a detail not shown here. Identical values can stand only once. Some compounds were tested as several samples or in several runs, with calls that do not always agree. Active and inactive are the calls of the source. Unless noted, calls come from the whole dose curve; as a rule, active = well fitted curve in the direction sought with a large enough effect in the repeat runs; inconclusive = weak or mixed curves; inactive = no such curve, though single readings can be large; an effect the other way counts as inactive or inconclusive. Positions of bridges follow the written chain, without caps; N, C: chain ends. Non-standard residues stand in square brackets, D forms with d. Residues, ends and D or L forms follow the SMILES beside them. ξ: configuration not given here. *: point of attachment. d(aThr) = C[C@@H](O)[C@@H](N)C(=O)O; ξThr(3R) = C[C@@H](O)C(N)C(=O)O; X3 = CC[C@@H](C)CCCCC(=O)*; dDab = NCC[C@@H](N)C(=O)O

Chain of Estrogen receptor (Homo sapiens) (P03372 whole entry, looked up): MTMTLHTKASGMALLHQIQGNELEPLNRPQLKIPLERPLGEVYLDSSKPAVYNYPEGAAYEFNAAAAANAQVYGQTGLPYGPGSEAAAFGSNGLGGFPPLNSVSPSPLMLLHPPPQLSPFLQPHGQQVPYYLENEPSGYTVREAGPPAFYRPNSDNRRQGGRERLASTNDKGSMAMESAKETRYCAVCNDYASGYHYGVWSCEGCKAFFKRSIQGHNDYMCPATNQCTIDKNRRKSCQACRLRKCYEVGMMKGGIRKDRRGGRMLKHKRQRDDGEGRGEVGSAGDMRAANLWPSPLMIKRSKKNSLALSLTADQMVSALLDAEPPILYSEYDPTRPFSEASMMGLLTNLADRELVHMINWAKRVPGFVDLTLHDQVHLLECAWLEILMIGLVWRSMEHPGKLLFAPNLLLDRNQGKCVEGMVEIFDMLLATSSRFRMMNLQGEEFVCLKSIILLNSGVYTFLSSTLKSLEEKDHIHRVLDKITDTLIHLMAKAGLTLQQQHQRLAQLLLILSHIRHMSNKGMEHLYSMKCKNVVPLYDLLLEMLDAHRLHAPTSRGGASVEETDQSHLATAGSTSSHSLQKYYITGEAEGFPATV
Chain of Aromatase (Homo sapiens) (P11511 whole entry, looked up): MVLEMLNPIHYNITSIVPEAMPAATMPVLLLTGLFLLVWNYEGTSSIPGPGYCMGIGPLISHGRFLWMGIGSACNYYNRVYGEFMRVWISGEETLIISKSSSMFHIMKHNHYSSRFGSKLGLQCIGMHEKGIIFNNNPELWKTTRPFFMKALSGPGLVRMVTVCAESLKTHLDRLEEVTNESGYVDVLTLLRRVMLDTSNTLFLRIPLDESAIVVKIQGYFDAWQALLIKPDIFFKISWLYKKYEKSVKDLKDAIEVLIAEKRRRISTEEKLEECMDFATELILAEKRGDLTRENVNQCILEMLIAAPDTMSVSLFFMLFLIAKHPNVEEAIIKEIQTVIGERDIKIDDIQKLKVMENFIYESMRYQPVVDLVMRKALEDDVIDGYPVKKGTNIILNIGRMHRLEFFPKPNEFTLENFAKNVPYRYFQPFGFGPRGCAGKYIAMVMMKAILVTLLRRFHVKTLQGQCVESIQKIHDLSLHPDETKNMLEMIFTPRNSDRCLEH

With `CCC(C)[C@H]1O[C@]2(C=C[C@@H]1C)C[C@@H]1C[C@@H](C/C=C(\C)[C@@H](O[C@H]3C[C@H](OC)[C@@H](O[C@H]4C[C@H](OC)[C@H](NC(C)=O)[C@H](C)O4)[C@H](C)O3)[C@@H](C)/C=C/C=C3\CO[C@@H]4[C@H](O)C(C)=C[C@@H](C(=O)O1)[C@]34O)O2` (stereo partly drawn), the Potency was 2.66 µM (active) and 7.5 µM (active) in test [1]; 1.69 µM [inconclusive] (active) in test [2]; 8.49 µM (active) and 26.8 µM (active) in test [3]; 23.7 µM (active) and inactive in test [5]. The Potency result (in test [4]; with Aromatase (Homo sapiens)) was “inactive” in each case.

Take `Cc1cccc(Nc2ncccc2C(=O)O)c1C`: the Potency entry (in test [1]; in [6]; in [3]; in [4]; in test [5]; with Aromatase (Homo sapiens)) was “inactive” in each case.

Take `C[C@@H]1C[C@H]2C3C[C@H](F)C4=CC(=O)C=CC4(C)[C@@]3(F)[C@@H](O)CC2(C)[C@@]1(O)C(=O)COC(=O)C(C)(C)C` (stereo partly drawn): the Potency result in [1], in test [6], in test [3], in [4], in test [7] and in test [5] was “inactive” each time. Also, the Potency entry in the test with Aromatase (Homo sapiens) was “inactive”.

With `C[C@]12C=CC(=O)N[C@@H]1CC[C@@H]1[C@@H]2CC[C@]2(C)[C@@H](C(=O)Nc3cc(C(F)(F)F)ccc3C(F)(F)F)CC[C@@H]12`, the Potency entry (in [1]; in [6]; in test [4]; in test [5]; in the test with Aromatase (Homo sapiens)) was “inactive” each time.

As to `CN[C@@H]1CCc2[nH]c3ccc(C(N)=O)cc3c2C1`, the Potency entry (in test [1]; in [6]; in test [3]; in test [5]; with Aromatase (Homo sapiens)) was “inactive” throughout.

Regarding `CC[C@@H](C)CCCCC(=O)N[C@H](CCN)C(=O)N[C@@H](C(=O)N[C@H](CCN)C(=O)N[C@@H]1CCNC(=O)C([C@@H](C)O)NC(=O)[C@@H](CCN)NC(=O)[C@@H](CCN)NC(=O)[C@@H](CC(C)C)NC(=O)[C@@H](Cc2ccccc2)NC(=O)[C@@H](CCN)NC1=O)[C@@H](C)O` (stereo partly drawn) (X3-[dDab][d(aThr)][dDab][dDab][dDab][dF][dL][dDab][dDab][ξThr(3R)]; lactam 4-C), the Potency entry (in test [1]; in test [6]; in [3]; in [5]; with Aromatase (Homo sapiens)) was “inactive” throughout.

Turning to `CC1C(=O)CC2C3(C)CCC2(C(C)C(=O)O)C(=O)C13` (stereo not drawn), the Potency entry in [1], in [2], in test [3], in [4], in test [7] and in test [5] was “inactive” in each case. Besides, the Potency result with Aromatase (Homo sapiens) was “inactive”.

Take `COc1ccc(C[C@@H](C)NC[C@H](O)c2ccc(O)c(NC=O)c2)cc1`: the Potency entry in [1], in test [6], in test [2], in test [4], in test [7] and in test [5] was “inactive” each time.

Turning to `CCOC(=O)Oc1c(OC)cc(C(=O)O[C@@H]2C[C@@H]3CN4CCc5c([nH]c6cc(OC)ccc56)[C@H]4C[C@@H]3[C@H](C(=O)OC)[C@H]2OC)cc1OC`, the Potency result in test [1], in test [6], in test [3] and in test [5] was “inactive” in each case.

For `CC(=O)OCC(=O)[C@@]1(O)[C@H](C)C[C@H]2[C@@H]3C[C@H](F)C4=CC(=O)C=C[C@]4(C)[C@H]3[C@@H](O)C[C@@]21C`, the Potency entry (in [1]; in test [6]; in [3]; in [4]; in test [7]; with Aromatase (Homo sapiens)) was “inactive” throughout.

`CCOc1cc(-c2nccc3cc(OC)c(OC)cc23)cc(OCC)c1OCC`: the Potency in test [1] is 29.8 µM (active). The Potency entry in test [6], in test [3] and in [4] was “inactive” each time.

In the case of `CCC(=O)NCCC1CCc2ccc3c(c21)CCO3` (stereo not drawn), the Potency entry (in test [1]; in test [6]; in [3]; in test [4]; in test [5]; with Aromatase (Homo sapiens)) was “inactive” throughout. Moreover, in test [7], the Potency was 4.22 µM (active).

On to `CCCCCCCCCCCCCCCCCC(=O)[O][Al]`, for which the Potency entry in test [1], in test [6], in test [2], in [4], in test [7] and in test [5] was “inactive” in each case. For the same compound, the Potency result in the test with Aromatase (Homo sapiens) was “inactive”.

As for `C[N+]1(C)[C@@H]2CC(OC(=O)C(O)(c3cccs3)c3cccs3)C[C@H]1[C@@H]1O[C@@H]12` (stereo partly drawn), the Potency result in test [1], in test [2], in [3], in test [4], in [8] and in test [5] was “inactive” in each case. For the same compound, the Potency result with Aromatase (Homo sapiens) is “inactive”.

`NC(=O)C[C@@H](N)C(=O)O`: the Potency entry (in test [1]; in test [6]; in test [3]; in the test with Aromatase (Homo sapiens)) was “inactive” each time.

Regarding `CN1CCCC(CN2c3ccccc3Sc3ccccc32)C1` (stereo not drawn), the Potency is 11.9 µM (active) in test [1] and 19 µM [inhibitor] (active) in test [2]. The Potency entry in test [3], in [4], in [7], in test [8] and in test [5] was “inactive” each time.

For `O=C(O)c1cc(O)c2c(c1)[O][Bi][O]2`, the Potency result (in test [1]; in test [6]; in test [3]; in [5]; in the test with Aromatase (Homo sapiens)) was “inactive” in each case. For the same compound, the Potency is 0.012 µM [inconclusive] (active) in [4] and 0.0019 µM (active) in test [7].

For `CC(C)CCC[C@@H](C)[C@H]1CC(=O)C2=C3CC[C@H]4C[C@@H](O)CC[C@]4(C)[C@H]3CC[C@@]21C`, the Potency entry in test [1], in test [6], in test [2], in test [4], in test [7] and in test [8] was “inactive” in each case. Further, the Potency result (in test [5]; with Aromatase (Homo sapiens)) was “inactive” throughout.
